# Screening data as filed in PubChem.
# Most compounds without a hit are left out; they make up all but 11% or so of the library.
# Tau fibril ThT = blocks human tau fibril formation measured by thioflavin T; Potency, µM (series often up to 57.4 µM), for inactives: at the top dose activity, negative = inhibition, usual class: inhibitors; recombinant tau K18 P301L, heparin-induced fibrillization, ThT fluorescence; P10636; 270,000 tested, 2.1% active; further: potency means the concentration at half of the fitted maximal effect; nearly all actives have a fitted effect of over 55% in size
#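 Fibril formation assay: tau K18 P301L at 15 uM with trace Alexa 594 label, heparin inducer 20 uM, pH 7 sodium acetate buffer, 37 C for 6 hr; endpoint ThT signal.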
# Tau fluor cs = counter-screen for tau fibril formation inhibitors; tau K18 P301L Alexa594 fluorescence, heparin fibrillization; Potency, µM (highest dose often 57.7 µM), for the others: top-dose activity change, negative = decrease; 280,000 tested, 0.93% active; AID 1463; further: potency means the concentration at half of the fitted maximal effect; nearly all actives have a fitted effect of over 55% in size
#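 Human tau K18 P301L (15 uM unlabeled, 0.24 uM Alexa 594-labeled) in 100 mM sodium acetate pH 7 with 20 uM heparin, 6 hr at 37 C. ThT 30 uM added, 1 hr ambient; Alexa 594 FP and total fluorescence read at 555/632 nm.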
# Tau fibril FP = tau fibrillization inhibition (FP) | P10636 | K18 P301L tau heparin fibrillization, Alexa594 FP, 6 h | Potency, µM (top dose mostly 57.7 µM), for the others: at the top dose activity, negative = inhibition, most hits filed as inhibitors | 280,000 tested, 0.39% active | AID 1468; further: potency means the concentration at half of the fitted maximal effect; nearly all actives have a fitted effect of over 55% in size
#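 Quantitative HTS format: compounds meet 15 uM recombinant K18 P301L tau and Alexa 594-tau tracer in 100 mM sodium acetate pH 7; 20 uM heparin triggers fibrillization at 37 C over 6 hr; FP gives the signal.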
# G9a block = inhibitors of human histone lysine methyltransferase G9a; Q96KQ7; G9a H3K9 monomethylation, AlphaScreen, 2 h; Potency, µM (series often up to 102 µM), for inactives: at the top dose activity, negative = inhibition, actives largely listed as inhibitors; 350,000 tested, 8.8% active; further: potency means the concentration at half of the fitted maximal effect; nearly all actives have a fitted effect of over 75% in size
# Target sequence (Q96KQ7 913-1193 limits assumed): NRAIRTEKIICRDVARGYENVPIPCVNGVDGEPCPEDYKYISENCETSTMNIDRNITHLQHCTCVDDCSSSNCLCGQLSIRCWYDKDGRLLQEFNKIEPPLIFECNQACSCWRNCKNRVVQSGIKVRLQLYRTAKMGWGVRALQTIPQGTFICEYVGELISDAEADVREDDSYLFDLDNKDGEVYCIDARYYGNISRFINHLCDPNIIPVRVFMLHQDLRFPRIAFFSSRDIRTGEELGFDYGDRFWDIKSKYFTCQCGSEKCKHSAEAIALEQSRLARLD
#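 Using a bead-based AlphaScreen, monomethylated H3K9 product from 2 h room-temperature reactions (G9a 20 nM, peptide 500 nM, SAM 20 uM) was detected with 0.5 ug/mL rabbit anti-H3K9me1 antibody.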
# FBPA coupling cs = inhibits coupling enzyme system, counter-screen for aldolase hits. coupling enzyme system counterscreen, AmpLite Red fluorescence. activity change, negative = inhibition, % at 58.2 µM, hits read low. 290,000 tested, 0.67% active; in the data active means activity change below about -30%
#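 First, compound is pin-transferred into glyceraldehyde-3-phosphate coupling-enzyme reagent at 57.5 uM final and held 10 min at RT. Next, substrate, coupling system and AmpLite Red are added. After 20 min RT, fluorescence (525/598 nm) is read.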
# Sfp inh = Sfp phosphopantetheinyl transferase inhibition; Q9F4F7; Biochemical Sfp PPTase activity, qHTS; Potency, µM, for inactives: largest response in the series, negative = inhibition, usual class: inhibitors; 310,000 tested, 3.5% active; AID 1490;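 further: the enzyme is Sfp with the accession as filed and its product quenches rhodamine fluorescence; potency means the concentration at half of the fitted maximal effect; 0% = enzyme reaction without inhibitor and -100% = no enzyme wells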
#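 Fluorescence-quenching assay: 15 nM Sfp-PPTase preincubated 15 min at room temperature with compound, then 5 uM rhodamine-CoA and 12.5 uM BHQ-2-labelled YbbR peptide added. Fluorescence (ex 525/em 598 nm) read at start and after 30 min; difference gives rate.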
# Sfp PPTase conf = Sfp phosphopantetheinyl transferase inhibition, confirmation. AID 2701. Potency, µM (series often up to 114 µM), for the others: at the top dose activity change, negative = inhibition, hits mostly inhibitors. Sfp PPTase enzymatic assay, qHTS titration. shares compounds with Sfp inh. 380 tested, 79% active;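 further: potency means the concentration at half of the fitted maximal effect; plate controls were uninhibited Sfp reaction for no effect and no enzyme control for full effect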
# Target sequence (Q9F4F7 whole entry, looked up): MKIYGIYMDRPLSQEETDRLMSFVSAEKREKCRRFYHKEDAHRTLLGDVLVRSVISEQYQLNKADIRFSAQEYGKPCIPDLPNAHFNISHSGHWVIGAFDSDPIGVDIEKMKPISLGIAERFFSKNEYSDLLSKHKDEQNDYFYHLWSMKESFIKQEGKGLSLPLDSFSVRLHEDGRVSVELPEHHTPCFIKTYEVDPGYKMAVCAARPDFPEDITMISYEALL
# Sfp PPTase gel = Blocks Sfp PPTase activity, gel read-out | purified Sfp, gel-based phosphopantetheinylation read-out | shares compounds with Sfp inh | Potency, µM, actives largely listed as inhibitors | 210 tested, 20% active;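 active means potency below 100 µM; inconclusive means dose-dependent response but potency above 100 µM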;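 further: band intensities scaled against SCH202676 control wells before curve fitting; potency is an IC50 for inhibitors of Sfp transfer activity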
# * = called active by the depositor; i = inactive; ? = inconclusive; nt = no result given; ! = repeats disagree; [ ] = another dose, or the depositor's remark. Unless noted, the call rests on the fitted dose curve; in most records, active means well fitted curve in the direction sought with a large enough effect; inconclusive means small, poorly fitted or top-dose-only effect, or another doubt; inactive means no such curve, though single readings can be large; an effect the other way counts as inactive or inconclusive. Unless noted, on the % scale 0 is the no-effect control and ±100 the full control effect.
SMILES,Tau fibril ThT,Tau fluor cs,Tau fibril FP,G9a block,FBPA coupling cs,Sfp inh,Sfp PPTase conf,Sfp PPTase gel
O=C(O)CCc1ccc(-c2cccs2)o1,?,-26.8%,?,?,2.7,2.82µM*,6.63µM*,nt
COC(=O)c1sc(NC(=O)c2cc(-c3ccccc3)nc3ccccc23)c(C#N)c1C,28.2µM*,?,?,?,-73.3*,0.631µM*,8.35µM*,nt
CC(C)(C)NC(=O)C(c1cccnc1)N(C(=O)c1ccc(Cl)nc1)C1CCCC1 (stereo not drawn),12.6µM*,-37.2%,-64.5%,2.82µM*,-50.9*,3.55µM*,0.1%,i
COC(=O)c1ccc(N2CCC(C)CC2)c(N)c1,?,?,5.6%,8.91µM*,4.4,31.6µM*,18.7µM*,nt
Nc1nc(NCC2CCC(CNS(=O)(=O)c3cccc4ccccc34)CC2)nc2ccccc12 (stereo not drawn),-9.0%,?,?,25.1µM*,0.6,28.2µM*,46.9µM*,55.6µM*
Cc1nnnn1/C(=C\c1ccccc1)C(=O)OCC(=O)NC(C)(C)C,-14.6%,-0.1%,-3.2%,12.0%[59 µM],4.1,-7.5%,nt,nt
O=C(CSc1nnc(Cc2ccccc2)n1Cc1ccco1)NC1CCCC1,0.6%,3.1%,-3.1%,-45.0%,-2.3,?,nt,nt
CC12CCC=CC1C(c1ccc(F)c(/C=C/c3ccccc3)c1)N(Cc1ccccc1)C2=O (stereo not drawn),nt,nt,nt,nt,-0.4,?,nt,nt
Cc1ccc(/C=N/N2CCN(Cc3cccc4ccccc34)CC2)s1,-15.7%,-8.4%,-4.0%,20.0%[0.501 µM],0.6,8.1%,nt,nt
CCOC(=O)c1cc(-c2ccco2)nc2c1c(C)nn2CCC#N,?,-7.2%,-5.9%,11.2µM*,-1.0,28.2µM*,46.9µM*,i
Cc1ccc(C(=O)C(C)OC(=O)c2nc(Cl)ccc2Cl)cc1 (stereo not drawn),nt,nt,nt,8.2%,nt,21.5%,nt,nt
CCCCOC(=O)c1ccc(NC(=O)C2(c3cccs3)CCOCC2)cc1,-7.5%,?,-13.7%,-2.0%[59 µM],nt,nt,nt,nt
COc1ccccc1N1C(=O)C=C(Sc2nc(C)cc(C)n2)C1=O,?,-20.7%,?,0.447µM*,-2.6,3.16µM*,1.67µM*,6.17µM*
Cc1nn(CC(=O)NCc2cccc(F)c2)c(=O)c2c(C)n(-c3ccc(Cl)cc3)nc12,8.3%,-12.4%,-2.4%,8.6%[59 µM],nt,nt,nt,nt
COc1ccc(-c2nc3ccc(NS(C)(=O)=O)cc3o2)cc1,1.2%,-4.5%,0.1%,-31.3%[59 µM],nt,nt,nt,nt
Clc1ccc(Cn2c(CN3CCCC3)nc3ccccc32)cc1,-14.3%,?,?,-13.8%[59 µM],-12.8,79.4µM*!,-2.2%,i
O=C(c1ccccc1)N1CCN(C(=S)NCc2ccco2)CC1,-0.5%,-0.5%,-6.1%,-23.9%,-1.2,35.5µM*,33.2µM*,?
CNC[C@H](O)c1ccc(O)c(O)c1,14.1µM*!,?,12.6µM*!,7.94µM*!,-33.9*,25.1µM*!,?,i
OC(CN1CCCCCC1)CN(c1ccccc1)c1ccccc1 (stereo not drawn),nt,nt,nt,-17.0%,0.3,-5.0%,nt,nt
Cc1ccc(C)c(NC(=S)N2CCN(CCO)CC2)c1,8.6%,2.7%,-2.3%,-2.0%[59 µM],-1.0,16.0%,nt,nt
CN(C(=O)COC(=O)C1=COCCO1)c1c(N)n(Cc2ccccc2)c(=O)[nH]c1=O,nt,nt,nt,-6.6%,nt,nt,nt,nt
OC(CN1CCNCC1)Cn1c2ccc(Br)cc2c2cc(Br)ccc21 (stereo not drawn),10.3%,?,?,nt,1.3,35.5µM*,-9.4%,i
